Measurements from PubChem BioAssay (NCI).
The panel holds about 79,000 compounds, 15% with a hit somewhere; the sample as a whole holds those more often. Calls of active or inactive are those of the source. Cut-off read from the data, not from the text of the source: active = growth inhibition above about 70%; inactive = the rest. Residues, ends and D or L forms follow the SMILES beside them. *: point of attachment. Fmoc = O=C(OCC1c2ccccc2-c2ccccc21)*; Boc = CC(C)(C)OC(=O)*

Experiment: NCI Yeast Anticancer Drug Screen. Data for the mgt1 strain (AID 153)
Conditions: S. cerevisiae mgt1 mutant growth inhibition; at 11.0 µM; stronger effect = higher value
Method in brief: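 Compounds were applied to mgt1 mutant yeast, and growth was then compared against vehicle-treated control cultures to give percent inhibition.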

Row | SMILES | growth inhibition
1 | CC(C)C(=O)CC(Sc1ccc(N)cc1)c1ccccc1 (configuration not stated) | 27% (inactive)
2 | CC(C)OP(=O)(OC(C)C)/C(Cl)=N/Nc1ccc([N+](=O)[O-])cc1 | 16% (inactive)
3 | O=[N+]([O-])c1cc(Cl)ccc1S(=O)(=O)c1ccc(Cl)cc1[N+](=O)[O-] | 0% (inactive)
4 | CCCCCCNCCCNc1c2cc(OC)ccc2nc2cccc([N+](=O)[O-])c12 | 10% (inactive)
5 | N#CCC(=O)N/N=C(\c1ccccc1)C(c1ccccc1)C1(O)C(=O)Nc2c(Cl)ccc(Cl)c21 (configuration not stated) | -3% (inactive)
6 | CN(C)CCNCCCNc1c2ccccc2nc2cccc([N+](=O)[O-])c12 | 20% (inactive)
7 | CCC[CH2][Ge]([CH2]CCC)([CH2]CCC)[O]C(=O)C(O)c1ccccc1 (configuration not stated) | 10% (inactive)
8 | COc1ccc(-c2cc(-c3cc(C)cc(Cl)c3O)nc3[nH]c(=S)[nH]c(=S)c23)cc1 | -3% (inactive)
9 | O=[N+]([O-])c1ccc(/C=C\c2ccc3c(c2)OCO3)c([N+](=O)[O-])c1 | 5% (inactive)
10 | O=C1c2ccccc2N2OC3(N4CCCC4)CCCCC3C12c1ccccc1 (configuration not stated) | -24% (inactive)
11 | CC(C)OC(=O)NNc1cc(Cl)ccc1Cl | 19% (inactive)
12 | Cc1oc2ccccc2c(=O)c1Cn1nnc2ccccc21 | 0% (inactive)
13 | CC1(C)OC(=O)C(=Cc2ccc([N+](=O)[O-])s2)C(=O)O1 | 26% (inactive)
14 | CCN(CC)CCCNc1ccc([N+](=O)[O-])c2nc3ccc(OC)cc3c(NCCCN(CC)CC)c12 | 3% (inactive)
15 | COc1cccc(/C=C2\S/C(=N/Nc3nc(-c4ccc([N+](=O)[O-])cc4)cs3)NC2=O)c1O | 39% (inactive)
16 | OC(Cc1cccc2ccccc12)CN1CCC(c2ccccc2)CC1 (configuration not stated) | 81% (active)
17 | C1=CCN([B-](c2ccccc2)[C+]2CCCCC2)C=C1 | 0% (inactive)
18 | O=[N+]([O-])c1cc[n+]([O-])c(Cl)c1 | 24% (inactive)

Row | SMILES | growth inhibition
19 | CCCNC(=O)OCc1c(COC(=O)NCCC)c(-c2ccc(Cl)c(Cl)c2)n2c1CCC2 | -30% (inactive)
20 | CC1(C)CC(=O)C(C(=O)Nc2cccs2)=C(O)C1 | 35% (inactive)
21 | O=C(NO)c1coc2ccccc2c1=O | -14% (inactive)
22 | COc1ccc(C(C)c2cc3c(cc2OCC(C)=O)OCO3)cc1 (configuration not stated) | -4% (inactive)
23 | CCS(=O)(=O)Nc1ccc(Nc2c3ccccc3nc3ccccc23)c(OC)c1 | -28% (inactive)
24 | O=S(=O)(c1ccccc1)N1CN2CN(C1)CN(S(=O)(=O)c1ccccc1)C2 | 5% (inactive)
25 | CC1=NN(C(=O)c2ccccc2O)C(=O)/C1=C/c1ccco1 | 65% (inactive)
26 | O=C1C=C(Br)C(=O)c2ccccc21 | 96% (active)
27 | C[N+](C)([O-])CCCNc1c2ccccc2nc2cccc([N+](=O)[O-])c12 | 7% (inactive)
28 | Cc1cccc2c(NCCCN(C)C)c3c([N+](=O)[O-])ccc(C)c3nc12 | 69% (inactive)
29 | OC1(c2ccccc2)C2CC=CC2C1(c1ccccc1)c1ccccc1 (configuration not stated) | -5% (inactive)
30 | C[n+]1c(-c2ccc(/C=N/NC(=O)c3ccc(C(=O)N/N=C/c4ccc(-c5cn6ccccc6[n+]5C)cc4)cc3)cc2)cn2ccccc21 | 42% (inactive)
31 | CCN(CC)CCC(=O)Nc1ccc2sc3ccccc3c(=O)c2n1 | 5% (inactive)
32 | O=[N+]([O-])c1ccc2nc(=S)[nH]n2c1 | -4% (inactive)
33 | O=C(c1ccccc1)[C@H]1Nc2ccc(Cl)cc2[C@H]2OCCC[C@@H]12 | -39% (inactive)
34 | COc1cc([N+](=O)[O-])c2ncccc2c1Br | -1% (inactive)
35 | O=S(=O)(c1cccc(C(F)(F)F)c1)N1c2ccccc2-n2cccc2C1c1cccnc1 (configuration not stated) | 78% (active)
36 | CC(C)(C)OC(=O)NCCCCC(NC(=O)C(Cc1c[nH]c2ccccc12)NC(=O)OCC1c2ccccc2-c2ccccc21)C(=O)O (configuration not stated) (Fmoc-Trp-Lys(Boc)-OH; configuration not given here) | -4% (inactive)

Same assay, conditions: S. cerevisiae mgt1 mutant growth inhibition; at 33.0 µM; stronger effect = higher value

Row | SMILES | growth inhibition
37 | CC(C)C(=O)CC(Sc1ccc(N)cc1)c1ccccc1 (configuration not stated) | 32% (inactive)
38 | CC(C)OP(=O)(OC(C)C)/C(Cl)=N/Nc1ccc([N+](=O)[O-])cc1 | 78% (active)
39 | O=[N+]([O-])c1cc(Cl)ccc1S(=O)(=O)c1ccc(Cl)cc1[N+](=O)[O-] | 84% (active)
40 | CCCCCCNCCCNc1c2cc(OC)ccc2nc2cccc([N+](=O)[O-])c12 | 81% (active)
41 | N#CCC(=O)N/N=C(\c1ccccc1)C(c1ccccc1)C1(O)C(=O)Nc2c(Cl)ccc(Cl)c21 (configuration not stated) | -2% (inactive)
42 | CN(C)CCNCCCNc1c2ccccc2nc2cccc([N+](=O)[O-])c12 | 26% (inactive)
43 | CCC[CH2][Ge]([CH2]CCC)([CH2]CCC)[O]C(=O)C(O)c1ccccc1 (configuration not stated) | 93% (active)
44 | COc1ccc(-c2cc(-c3cc(C)cc(Cl)c3O)nc3[nH]c(=S)[nH]c(=S)c23)cc1 | 25% (inactive)
45 | O=[N+]([O-])c1ccc(/C=C\c2ccc3c(c2)OCO3)c([N+](=O)[O-])c1 | 20% (inactive)
46 | O=C1c2ccccc2N2OC3(N4CCCC4)CCCCC3C12c1ccccc1 (configuration not stated) | -13% (inactive)
47 | CC(C)OC(=O)NNc1cc(Cl)ccc1Cl | 21% (inactive)
48 | Cc1oc2ccccc2c(=O)c1Cn1nnc2ccccc21 | 2% (inactive)
49 | CC1(C)OC(=O)C(=Cc2ccc([N+](=O)[O-])s2)C(=O)O1 | 95% (active)
50 | CCN(CC)CCCNc1ccc([N+](=O)[O-])c2nc3ccc(OC)cc3c(NCCCN(CC)CC)c12 | 1% (inactive)
51 | COc1cccc(/C=C2\S/C(=N/Nc3nc(-c4ccc([N+](=O)[O-])cc4)cs3)NC2=O)c1O | 59% (inactive)
52 | OC(Cc1cccc2ccccc12)CN1CCC(c2ccccc2)CC1 (configuration not stated) | 96% (active)
53 | C1=CCN([B-](c2ccccc2)[C+]2CCCCC2)C=C1 | 44% (inactive)
54 | O=[N+]([O-])c1cc[n+]([O-])c(Cl)c1 | 99% (active)

Row | SMILES | growth inhibition
55 | CCCNC(=O)OCc1c(COC(=O)NCCC)c(-c2ccc(Cl)c(Cl)c2)n2c1CCC2 | -7% (inactive)
56 | CC1(C)CC(=O)C(C(=O)Nc2cccs2)=C(O)C1 | 92% (active)
57 | O=C(NO)c1coc2ccccc2c1=O | -5% (inactive)
58 | COc1ccc(C(C)c2cc3c(cc2OCC(C)=O)OCO3)cc1 (configuration not stated) | -7% (inactive)
59 | CCS(=O)(=O)Nc1ccc(Nc2c3ccccc3nc3ccccc23)c(OC)c1 | 3% (inactive)
60 | O=S(=O)(c1ccccc1)N1CN2CN(C1)CN(S(=O)(=O)c1ccccc1)C2 | 7% (inactive)
61 | CC1=NN(C(=O)c2ccccc2O)C(=O)/C1=C/c1ccco1 | 88% (active)
62 | O=C1C=C(Br)C(=O)c2ccccc21 | 99% (active)
63 | C[N+](C)([O-])CCCNc1c2ccccc2nc2cccc([N+](=O)[O-])c12 | 70% (active)
64 | Cc1cccc2c(NCCCN(C)C)c3c([N+](=O)[O-])ccc(C)c3nc12 | 98% (active)
65 | OC1(c2ccccc2)C2CC=CC2C1(c1ccccc1)c1ccccc1 (configuration not stated) | -4% (inactive)
66 | C[n+]1c(-c2ccc(/C=N/NC(=O)c3ccc(C(=O)N/N=C/c4ccc(-c5cn6ccccc6[n+]5C)cc4)cc3)cc2)cn2ccccc21 | 84% (active)
67 | CCN(CC)CCC(=O)Nc1ccc2sc3ccccc3c(=O)c2n1 | 4% (inactive)
68 | O=[N+]([O-])c1ccc2nc(=S)[nH]n2c1 | -8% (inactive)
69 | O=C(c1ccccc1)[C@H]1Nc2ccc(Cl)cc2[C@H]2OCCC[C@@H]12 | 32% (inactive)
70 | COc1cc([N+](=O)[O-])c2ncccc2c1Br | -4% (inactive)
71 | O=S(=O)(c1cccc(C(F)(F)F)c1)N1c2ccccc2-n2cccc2C1c1cccnc1 (configuration not stated) | 94% (active)
72 | CC(C)(C)OC(=O)NCCCCC(NC(=O)C(Cc1c[nH]c2ccccc12)NC(=O)OCC1c2ccccc2-c2ccccc21)C(=O)O (configuration not stated) (Fmoc-Trp-Lys(Boc)-OH; configuration not given here) | 8% (inactive)
